Data on 24 molecules can be found in PubChem BioAssay AID720518 (National Center for Advancing Translational Sciences (NCATS), 2013).

Records with an inconclusive call do not appear. Where a call stands in place of a potency, no number is given. The source made the active and inactive calls. The call rests on the fitted dose curve.

This assay is described as follows: qHTS for Inhibitors of Cell Surface uPA Generation: Wild-type Protective Antigen (WT-PrAg) Counterscreen for Cherry-picked Compounds. To be noted: cells, WT protective antigen toxicity counterscreen; series mostly up to 115 µM. For orientation: qHTS replaces the single test concentration by a dilution series.
On to `COc1ccc(C(=O)N[C@H](C(=O)NCc2cccs2)C(C)C)cc1`, for which the Potency result was “inactive”. Turning to `CCN(CC)S(=O)(=O)c1ccc(NC(=S)Nc2ccc(F)cc2)cc1`, the Potency result is “inactive”. Take `Cc1cc(C)n(CCCNC(=O)c2ccc(C)o2)n1`: the Potency result was “inactive”. For `O=C(Cc1ccc(Cl)cc1)NC(=S)Nc1ccccc1O` the value was “inactive”. Turning to `CCN1CCN(Cc2ccc(NC(=O)c3cc(NC(=O)c4cncc(-c5cccs5)c4)cc(OC)c3)cc2C(F)(F)F)CC1`, the Potency entry is “inactive”. `Cc1ccc(S(=O)(=O)N(C)c2ccc(OC(=O)c3ccc(=O)[nH]c3)cc2)cc1`: the Potency entry was “inactive”. Regarding `COc1cc(NC(=O)COC(=O)c2cc(S(=O)(=O)N3CCCCC3)ccc2Cl)c(C)cc1[N+](=O)[O-]`, the Potency result is “inactive”. As for `Cc1ccc(NC(=O)CSc2nncn2N)cc1C`, the Potency entry is “inactive”. For `CCc1cc(CC)c(/C=N/NC(N)=O)c(CC)c1` the value was “inactive”; for `CCc1c(C)sc(NC(=S)N2CC(C)OC(C)C2)c1C(=O)OC` (centres undefined), “inactive”. For `Cc1ccc(-n2nc3c(c2NC(=O)c2ccc4c(c2)OCO4)CS(=O)C3)c(C)c1` (centres undefined) the value was “inactive”; for `Cc1cc(N)n(Cc2ccc(Cl)cc2)n1`, “inactive”. In the case of `CCc1ccc(S(=O)(=O)NCCc2cn3cccc(C)c3n2)s1`, the Potency entry is “inactive”.

For the molecule `CC(=O)NS(=O)(=O)c1ccc(NC(=O)c2cccc(OCc3c(C)noc3C)c2)cc1`, the Potency entry is “inactive”. With `COc1ccc(Cc2nnc(Nc3ccc(C)cc3)o2)cc1OC`, the Potency result was “inactive”.

As to `C[C@@H](NC(=O)c1nc[nH]c1C(=O)NCc1ccc(CNC(=O)OC(C)(C)C)cc1)c1ccccc1`, the Potency entry is “inactive”. For `Cc1ccc(S(=O)(=O)N2CCN(C(=O)c3n[nH]c(=O)c4ccccc34)CC2)cc1`, the Potency result is “inactive”. In the case of `CS(=O)(=O)N1CCC(C(=O)Nc2ccccc2)CC1`, the Potency result was “inactive”. Regarding `O=[N+]([O-])c1cccc(-c2noc(-c3cccs3)n2)c1`, the Potency result is “inactive”. For `CCN1CCN(C(c2ccccc2)c2nnnn2Cc2ccc3c(c2)OCO3)CC1` (centres undefined) the value was “inactive”. Take `COc1ccc([C@H]2CC(=O)C=C(c3ccc(CNC(=O)OC(C)(C)C)cc3)C2)cc1`: the Potency entry was “inactive”.

Regarding `O=C(O)COc1ccccc1/C=N/NC(=O)CNC(=O)c1ccco1`, the Potency entry was “inactive”. Then `Cc1nnc2ccc(-c3ccc(NS(=O)(=O)c4ccc(Cl)s4)cc3)nn12`, with “inactive”; and `COc1ccccc1NS(=O)(=O)c1cc(NC(=O)CCc2nc3ccccc3c(=O)[nH]2)ccc1C`, with “inactive”.
